# Hits are enriched below; roughly 6.3% of the tested compounds scored in any of these assays.
# ATXN2 expr inh – ATXN2 expression inhibition; HEK-293 ATXN2-luciferase reporter, luminescence, 24 h; Potency, µM (series often up to 57 µM), inactives show top-dose activity change, negative = inhibition, actives largely listed as inhibitors; actives 0.72% (n = 360,000); further: on the % scale 0 is the no-effect control and ±100 the full control effect; nearly all actives have a fitted effect of over 55% in size
#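 qHTS (up to 57 uM final) was run with 24 h compound exposure of reporter cells at 37 °C. Each well was multiplexed: SteadyGlo luminescence measured ATXN2-luciferase expression after a fluorogenic Gly-Phe-AFC viability readout (25 uM final).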
# TGFb SMAD3 inh – blocks TGF-b signaling; actives 1.2% (n = 410,000); HepG2 CAGA-GFP TGF-b/SMAD3 reporter, GFP fluorescence, 18 h; TGF-beta stimulated, 500 pg/mL final; AID 588855; Potency, µM (highest dose often 46.1 µM), for the others: at the highest dose activity, negative = inhibition, actives largely listed as inhibitors; further: on the % scale 0 is the no-effect control and ±100 the full control effect; nearly all actives have a fitted effect of over 65% in size
#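 HEPG2 CAGA-GFP, 1000 cells/well; 2 h settle, 37 C; cpd via pin tool; TGF-b 500 pg/mL final; 18 h, 37 C; GFP imaging ex488/em500-530; %Activity normalised to -TGF-b and +DMSO controls; CRC fit, curve class.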
# S2 tox – cell viability loss in ATXN counter-screen. Potency, µM (series often up to 56.7 µM), usual class: cytotoxic. actives 0.49% (n = 400,000). S2 cells (HEK-293 line with an ATXN2-luciferase reporter) viability, CellTiter-Fluor protease fluorescence, 24 h; further: nearly all actives have a fitted effect of over 40% in size
# HepG2 tox – kills HepG2 cells in TGF-b inhibitor counter-screen. HepG2 CAGA-GFP viability, ATP luminescence, 18 h. Potency, µM (top dose mostly 46.1 µM), for inactives: at the top dose activity change, negative = cytotoxicity, hits mostly cytotoxic. actives 0.76% (n = 410,000). AID 588856
#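 CellTiter-Glo luminescence gave cytotoxicity after 18 hours at 37 degrees C. The cells were HepG2 CAGA-GFP in 1% FBS DMEM, stimulated with 500 pg/mL TGF-beta after compound addition. %Activity was normalised to no-cell wells (complete cell-killing) and DMSO (no toxicity), and curves were fitted and classified.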
# VP16 counter – Gal4-VP16 reporter inhibition counter-screen; Drosophila S2 Gal4-VP16 UAS-luciferase, luminescence, 20 h; Potency, µM (titrated, usually from 53.6 µM), for inactives: at the top dose activity, negative = inhibition, actives largely listed as inhibitors; actives 3.5% (n = 310,000); AID 2546;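 further: Gal4-VP16 expression switched on by copper sulfate through the metallothionein promoter; on the % scale 0 is the no-effect control and ±100 the full control effect; nearly all actives have a fitted effect of over 50% in size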
# RORg inh – ROR gamma (mouse) transcription inhibition. Potency, µM (highest dose often 53.6 µM), for the others: at the highest dose activity change, negative = inhibition, usual class: inhibitors. Drosophila S2 Gal4-RORgamma UAS-luciferase reporter, 20 h. P51450. actives 5.4% (n = 310,000); further: on the % scale 0 is the no-effect control and ±100 the full control effect; nearly all actives have a fitted effect of over 60% in size
# Target sequence (P51450 whole entry, looked up, the tested form may be a part): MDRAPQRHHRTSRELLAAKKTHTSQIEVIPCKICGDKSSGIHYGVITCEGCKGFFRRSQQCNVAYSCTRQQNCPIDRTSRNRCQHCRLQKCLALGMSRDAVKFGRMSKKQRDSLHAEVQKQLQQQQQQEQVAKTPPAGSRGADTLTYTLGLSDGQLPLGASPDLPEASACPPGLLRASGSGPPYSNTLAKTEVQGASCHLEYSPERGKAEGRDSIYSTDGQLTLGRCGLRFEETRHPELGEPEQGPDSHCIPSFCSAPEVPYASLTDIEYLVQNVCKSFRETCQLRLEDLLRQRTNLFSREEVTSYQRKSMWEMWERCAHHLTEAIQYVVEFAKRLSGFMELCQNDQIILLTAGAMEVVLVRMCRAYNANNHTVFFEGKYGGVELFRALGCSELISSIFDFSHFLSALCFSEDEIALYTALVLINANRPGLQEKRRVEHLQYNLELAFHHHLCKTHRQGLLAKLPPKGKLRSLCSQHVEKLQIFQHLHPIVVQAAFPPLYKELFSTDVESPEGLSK
#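 Using a luciferase readout, inhibitors were identified by reduced reporter activity in Drosophila cells coexpressing a copper-inducible Gal4–ROR gamma fusion and UAS-driven Photinus luciferase, incubated 20 hr after 700 uM copper sulfate.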
# Numbers without * were called inactive; i = inactive; ? = inconclusive; / = no result shown; [ ] = dose if it differs, or a comment. The call rests on the fitted dose curve; in most records, active means well fitted curve in the direction sought with a large enough effect; inconclusive means small, poorly fitted or top-dose-only effect, or another doubt; inactive means no such curve, though single readings can be large; an effect the other way counts as inactive or inconclusive. Potency means the concentration at half of the fitted maximal effect.
SMILES,ATXN2 expr inh,TGFb SMAD3 inh,S2 tox,HepG2 tox,VP16 counter,RORg inh
COc1ccc2c(c1)c(=O)oc1c(C)c(OC(C)C(=O)N[C@@H](Cc3c[nH]c4ccc(O)cc34)C(=O)O)ccc12 (some centres undefined),2%,-17%,i,0%,-1%,16%
COc1ccc(NC(=O)Cn2c(CCC(=O)O)ccc2-c2ccccc2)cc1Cl,/,/,/,-2%,/,/
CN(C)C(CNS(=O)(=O)c1ccc(Cl)cc1F)c1ccco1 (centres undefined),-23%,-14%,i,-10%,/,/
Cc1noc(C)c1S(=O)(=O)Nc1ccc(C(=O)Nc2ccc(Br)cc2)cc1,?,-15%,i,-11%,/,/
COc1cccc2cc(-c3nnc(-c4ccccc4)o3)c(=O)oc12,?,0%,i,-12%,?,1.3µM*
O=C(NC(=S)Nc1ccccc1[N+](=O)[O-])c1ccccc1,21%,19%,i,-9%,2µM*,?
Cc1[nH]c(=O)[nH]c(=O)c1/C=N/NC(=O)[C@H](C)N,/,12%,i,23%,?,112µM*
COc1cccc(NC(=O)CN(C)C(=O)CCNC(=O)c2ccccc2OC)c1,3%,0%,i,-6%,/,/
CCc1nc(CN2CCCC(C(=O)c3ccc4c5c(cccc35)CC4)C2)c(C)[nH]1 (centres undefined),-33%,?,i,-43%,-13%,-29%
O=[N+]([O-])c1ccc(Nc2ccccc2-c2ccccc2)c2nonc12,-29%,/,/,/,/,/
COc1cccc(NC(=O)NCc2ccc3c(c2)CCN3C(=O)c2ccccc2)c1,-32%,?,i,-32%,/,/
CCOC(=O)c1c(S(=O)(=O)N2CCN(c3cc(Cl)ccc3C)CC2)c(C)n(C)c1C,-20%,-16%,i,-68%,/,/
CCN(Cc1ccccc1)S(=O)(=O)c1ccc(C(=O)Nc2nnc(-c3ccccc3OC)o2)cc1,?,0%,i,11%,0.35µM*,0.2µM*
Cc1nnc(NC(=O)C2COc3ccccc3O2)s1 (centres undefined),21%,13%,i,5%,3%,-26%
CCOc1ccc2nc(NC(=O)c3cccc(-c4cc5ccccc5oc4=O)c3)sc2c1,-29%,?,?,-61%,11µM*,11µM*
COc1ccccc1-c1cnc(C(O)c2cc(Cl)cc(Cl)c2)[nH]1 (centres undefined),-7%,11µM*,i,-21%,/,/
Cc1ccc2nc(-c3cccnc3)oc2c1,45%,?,i,0%,-7%,-10%
O=C(CCN1C(=O)C2C3C=CC(C4CC34)C2C1=O)Oc1cccc2cccnc12 (centres undefined),?,5µM*,i,6.3µM*,7.9µM*,2µM*
COC(=O)c1sc(NC(=O)c2ccco2)nc1C,19%,0%,i,-11%,-12%,31%
CC(C)CNC(=O)CC(=O)N/N=C/c1cccs1,4%,2%,i,-4%,1%,7%
CC(C)Oc1ccc(C(=O)Nc2nnc(SCC(=O)N3CCOCC3)s2)cc1,10µM*,7%,i,11%,1.8µM*,3.2µM*
CCCN(CCC)C(=O)c1cc([N+](=O)[O-])cc2c1-c1ccc([N+](=O)[O-])cc1C2=C(C#N)C#N,/,-13%,i,-3%,?,-8%
O=C(Nc1nccs1)C(F)(F)C(F)(F)C(F)(F)C(=O)Nc1nccs1,-2%,-8%,?,9%,-1%,?
COc1ccc(/C=N/NC(=O)c2ccc3c(c2)OCO3)cc1,48%,-4%,i,-3%,-8%,-9%
CCc1ccc(NS(=O)(=O)c2ccc(OC)c(C)c2)cc1,1%,?,i,-29%,?,-44%
SMILES,ATXN2 expr inh,TGFb SMAD3 inh,S2 tox,HepG2 tox,VP16 counter,RORg inh
CCN(CCO)C(=O)c1cnn(-c2ncc3c(n2)-c2ccccc2CCC3)c1C1CC1,/,/,i,/,/,/
CCN(CC)S(=O)(=O)c1ccc(N2CC(C(=O)NCc3ccco3)CC2=O)cc1 (centres undefined),/,7%,i,6%,/,/
COc1cccc(C(=O)NC(c2ccc(Cl)cc2)c2cc(Cl)c3cccnc3c2O)c1 (centres undefined),?,?,i,-5%,/,/
Cc1ccc2nc(-c3cccc(N)c3)[nH]c2c1,-22%,-11%,i,-57%,8.9µM*,7.9µM*
CC1=NN(C(N)=S)C(=O)C1N=Nc1ccc(F)cc1 (centres undefined),/,1%,?,20%,1.3µM*,1µM*
CN1CCN(CC(O)COC(c2ccc(Cl)cc2)c2ccc(Cl)cc2)CC1 (centres undefined),/,?,i,10µM*,-4%,-23%
COc1ccc(/C=C/C(=O)c2cc(F)ccc2OC(=O)c2ccccc2OC)cc1OC,?,11µM*,?,-74%,?,18%
CC(C)c1cc(C(=O)NNC(=S)NCc2ccco2)c(O)c(C(C)C)c1,?,?,?,-91%,?,13µM*
Cc1ccc(C(=O)NC(=S)NNC(=O)c2ccccc2[N+](=O)[O-])cc1,-17%,6%,i,-2%,3.2µM*,3.2µM*
COc1c(C)cc(Br)cc1C(=O)NC(=S)NCc1ccco1,3%,9%,i,4%,?,11µM*
Cc1ccc(NC(=S)Nn2cnnc2)cc1,/,9%,i,0%,-21%[10 µM],-39%
CCNC(=S)N/N=C(\C)c1ccc2ccccc2c1,/,/,/,/,7.1µM*,2.8µM*
O=C1/C(=C/c2cccs2)NC(=S)N1C1CC1,10%,-6%,i,-29%,?,7.1µM*
COc1cccc(Nc2sc(C(=O)c3ccc(F)cc3)c(N)c2C(=O)NCc2ccc(C)cc2)c1,/,14µM*,/,-46%,/,/
Brc1cnc2nc(SCc3nc4ccccc4[nH]3)[nH]c2c1,24µM*,-37%,i,-71%,-6%,-42%
CCCOc1ccc(-c2nonc2NC(=O)c2cc(OC)c(OC)c(OC)c2)cc1OCCC,-24%,0%,i,-9%,/,/
O=C(CCCCN1CCCCC1)c1ccc2c(c1)Cc1ccccc1-2,-43%,-5%,i,-19%,?,13µM*
CC(=O)O[C@@H]1[C@@H](O)CN[C@@H]1Cc1ccccc1,/,?,/,-18%,0.28µM*,0.5µM*

# Compound activity deposited in PubChem by National Center for Advancing Translational Sciences (NCATS).
